Measured values taken from PubChem BioAssay (Tox21).
Results filed as inconclusive are left out. Where a call stands in place of a potency, no number is given. Values without a mark were called inactive. The source made the active and inactive calls. Unless noted, calls follow the shape of the dose curve; as a rule, active = well fitted curve in the direction sought with a large enough effect in the repeat runs; inconclusive = weak or mixed curves; inactive = no such curve, though single readings can be large; an effect the other way counts as inactive or inconclusive.

Key:
[1] = qHTS assay to identify small molecule antagonists of the thyroid receptor (TR) signaling pathway - cell viability counter screen (AID 743064); also: nearly all actives have a fitted effect of over 50% in size; also: potency is read from the fitted curve at half-maximal effect
Outline: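 CellTiter-Fluor readout, 30 min at 37 °C/5% CO2, following 23.5 h incubation of GH3.TRE-Luc cells with test compound and 1 nM T3 (final).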

[2] = qHTS assay to identify small molecule antagonists of the thyroid receptor (TR) signaling pathway (AID 743065); also: nearly all actives have a fitted effect of over 55% in size; also: potency is read from the fitted curve at half-maximal effect; as to activity, negative = inhibition: series mostly up to about 70 µM
Outline: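 GH3.TRE-Luc rat pituitary cells (two TREs driving luciferase) were dosed with compound, then stimulated with 1 nM T3 (final) for 23.5 h at 37 C. ONE-Glo luminescence was the read-out, with CellTiter-Fluor fluorescence as the cytotoxicity counter-screen.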

[3] = test system: thyroid hormone receptor (rat, GH3 cells); assay: qHTS assay to identify small molecule agonists of the thyroid receptor (TR) signaling pathway (AID 743066; calls by dose curve)
[4] = target: Estrogen receptor (Homo sapiens) (UniProt P03372); assay: qHTS assay to identify small molecule antagonists of the estrogen receptor alpha (ER-alpha) signaling pathway (AID 743069; active = well fitted curve in the direction sought with a large enough effect in the signal ratio in the repeat runs, not every such curve was filed as active; the % refers to the signal ratio)
Outline: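 In this cell-based reporter format, GripTite HEK293 cells harbouring ER-alpha-UAS-bla were grown overnight with 2% charcoal-stripped FBS, dosed with DMSO-dissolved compounds, then challenged with 17beta-estradiol. After 18 hr at 37C, beta-lactamase activity was detected by FRET fluorescence.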

[5] = qHTS assay to identify small molecule antagonists of the estrogen receptor alpha (ER-alpha) signaling pathway - cell viability counter screen (AID 743074; calls by dose curve; also: nearly all actives have a fitted effect of over 45% in size)
[6] = target: Estrogen receptor (Homo sapiens) (UniProt P03372); assay: qHTS assay to identify small molecule agonists of the estrogen receptor alpha (ER-alpha) signaling pathway (AID 743075; calls by dose curve; also: potency is read from the fitted curve at half-maximal effect)
[7] = target: Estrogen receptor (Homo sapiens) (UniProt P03372); assay: qHTS assay to identify small molecule agonists of the estrogen receptor alpha (ER-alpha) signaling pathway using the BG1 cell line (AID 743079); also: nearly all actives have a fitted effect of over 20% in size; also: potency is read from the fitted curve at half-maximal effect
[8] = qHTS assay to identify small molecule antagonists of the estrogen receptor alpha (ER-alpha) signaling pathway using the BG1 cell line (AID 743080; calls by dose curve;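 also: BG1 cells stimulated with 17beta-estradiol alongside compound; series mostly up to about 70 µM; nearly all actives have a fitted effect of over 25% in size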)
Outline: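 After 5 days in phenol-red-free 10% charcoal-stripped FBS medium, BG1-Luc-4E2 cells were seeded, left 24 h at 37 C, co-treated with compounds and 17beta-estradiol for 21.5 h, then assayed for viability and luciferase.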

[9] = qHTS assay to identify small molecule antagonists of the estrogen receptor alpha (ER-alpha) signaling pathway using the BG1 cell line - cell viability counter screen (AID 743081);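 also: compound given together with 17beta-estradiol as the ER stimulus; series mostly up to about 70 µM; nearly all actives have a fitted effect of over 45% in size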
Aromatase (Homo sapiens) = Aromatase (Homo sapiens) (UniProt P11511); assay: qHTS assay to identify aromatase inhibitors (AID 743083); also: nearly all actives have a fitted effect of over 55% in size; also: potency is read from the fitted curve at half-maximal effect; as to activity, negative = inhibition: series mostly up to about 70 µM
Chain of Aromatase (Homo sapiens) (P11511 whole entry, looked up): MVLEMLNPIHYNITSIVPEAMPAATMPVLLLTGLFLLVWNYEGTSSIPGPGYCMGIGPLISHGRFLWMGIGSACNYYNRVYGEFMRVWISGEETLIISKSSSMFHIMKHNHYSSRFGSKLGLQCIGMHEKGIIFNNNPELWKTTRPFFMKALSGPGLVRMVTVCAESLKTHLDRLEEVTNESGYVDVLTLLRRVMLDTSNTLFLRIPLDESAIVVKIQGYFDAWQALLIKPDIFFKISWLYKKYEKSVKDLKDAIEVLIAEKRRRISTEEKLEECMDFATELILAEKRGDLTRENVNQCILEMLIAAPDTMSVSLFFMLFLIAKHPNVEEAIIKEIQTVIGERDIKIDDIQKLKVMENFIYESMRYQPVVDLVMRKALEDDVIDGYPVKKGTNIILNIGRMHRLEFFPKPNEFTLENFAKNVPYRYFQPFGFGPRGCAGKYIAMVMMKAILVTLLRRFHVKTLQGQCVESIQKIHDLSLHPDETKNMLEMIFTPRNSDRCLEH

Chain of Estrogen receptor (Homo sapiens) (P03372 whole entry, looked up): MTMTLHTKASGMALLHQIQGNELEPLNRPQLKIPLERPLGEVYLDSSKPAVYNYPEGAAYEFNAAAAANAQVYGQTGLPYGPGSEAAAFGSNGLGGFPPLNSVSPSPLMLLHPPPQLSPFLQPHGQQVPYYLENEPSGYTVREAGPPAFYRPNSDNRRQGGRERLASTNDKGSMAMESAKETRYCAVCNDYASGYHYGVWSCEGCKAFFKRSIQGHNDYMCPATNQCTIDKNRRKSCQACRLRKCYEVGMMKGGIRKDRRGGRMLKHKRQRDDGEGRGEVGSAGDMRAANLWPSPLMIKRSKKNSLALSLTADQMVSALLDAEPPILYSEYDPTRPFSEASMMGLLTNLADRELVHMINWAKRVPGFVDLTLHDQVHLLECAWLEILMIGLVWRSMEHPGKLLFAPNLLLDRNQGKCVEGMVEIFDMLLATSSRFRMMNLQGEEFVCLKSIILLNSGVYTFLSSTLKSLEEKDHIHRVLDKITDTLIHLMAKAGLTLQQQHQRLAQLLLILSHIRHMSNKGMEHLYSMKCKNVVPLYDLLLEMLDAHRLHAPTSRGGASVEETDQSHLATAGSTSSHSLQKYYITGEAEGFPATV

Row | Compound | activity change, negative = cytotoxic [1] | activity, negative = inhibition [2] | activation [3] | activity, negative = inhibition [4] | activity, negative = cytotoxicity [5] | activation [6] | Potency [7] | activity change, negative = inhibition [8] | activity change, negative = cytotoxicity [9] | activity, negative = inhibition (Aromatase (Homo sapiens)) | Potency [1] | Potency [2] | outcome [3] | outcome [4] | outcome [5] | Potency [6] | outcome [8] | Potency [9] | Potency (Aromatase (Homo sapiens))
1 | CCCCCCCCCCCCCC=O | -8.15% [at 8.44 µM] | -3.68% [at 8.44 µM] | 0.523% [at 8.08 µM] | -10.5% [at 6.71 µM] | -17.6% [at 6.72 µM] | 2.95% [at 6.71 µM] | 2.69 µM (active) | 0.386% [at 8.47 µM] | -2.15% [at 8.47 µM] | -2.09% [at 8.47 µM] | – | – | – | – | – | – | – | – | –
2 | c1ccc(CC2=NCCN2)cc1 | – | – | – | – | – | – | inactive | – | – | – | inactive | inactive | inactive | inactive | inactive | inactive | inactive | inactive | inactive
3 | ClC(Cl)(Br)Br | – | – | – | – | – | – | inactive | – | – | – | inactive | inactive | inactive | inactive | inactive | inactive | inactive | inactive | inactive
4 | Nc1cc(=O)[nH]c(N)n1 | – | – | – | – | – | – | inactive | – | – | – | inactive | inactive | inactive | inactive | inactive | inactive | inactive | inactive | inactive
5 | CS(=O)(=O)O | – | – | – | – | – | – | inactive | – | – | – | inactive | inactive | inactive | inactive | inactive | inactive | inactive | inactive | inactive
6 | CC(C)CCCC(C)N (centres undefined) | – | – | – | – | – | – | 21.1 µM (active) | – | – | – | inactive | inactive | inactive | inactive | inactive | inactive | inactive | inactive | inactive
7 | CCCCCSCCCCC | – | – | – | – | – | – | inactive | – | – | – | inactive | inactive | inactive | inactive | inactive | inactive | inactive | inactive | inactive
8 | COC(=O)C1=C(C)NC(C)=C(C(=O)OC)C1c1ccccc1[N+](=O)[O-] | – | – | – | – | – | – | inactive | – | – | – | 48.6 µM (active) | 30.7 µM (active) | inactive | inactive | inactive | inactive | inactive | inactive | 68.7 µM (active)
9 | Cc1cc2c(cc1S(N)(=O)=O)S(=O)(=O)CCC2 | – | – | – | – | – | – | inactive | – | – | – | inactive | inactive | inactive | inactive | inactive | inactive | inactive | inactive | inactive
10 | FC1(F)C(F)(F)C(F)(F)C2(F)C(F)(F)C(F)(F)C(F)(F)C(F)(F)C2(F)C1(F)F (centres undefined) | – | – | – | – | – | – | inactive | – | – | – | inactive | inactive | inactive | inactive | inactive | inactive | inactive | inactive | inactive
11 | C1CN(CCOCCN2CCOCC2)CCO1 | – | – | – | – | – | – | inactive | – | – | – | inactive | inactive | inactive | inactive | inactive | inactive | inactive | inactive | inactive
12 | NS(=O)(=O)c1cc2c(cc1Cl)NC(C1CC3C=CC1C3)NS2(=O)=O (centres undefined) | – | – | – | – | – | – | inactive | – | – | – | inactive | inactive | inactive | inactive | inactive | inactive | inactive | inactive | inactive
13 | CC1(C)CO[C@@H](CC(=O)O)CN1 | – | – | – | – | – | – | inactive | – | – | – | inactive | inactive | inactive | inactive | inactive | inactive | inactive | inactive | inactive
14 | C=C(C)C(=O)OCCCCCCCC(C)C | – | – | – | – | – | – | inactive | – | – | – | inactive | inactive | inactive | inactive | inactive | inactive | inactive | inactive | inactive
15 | CCCCC(CC)COC(=O)c1ccccc1O (centres undefined) | – | – | – | – | – | – | 16.8 µM (active) | – | – | – | inactive | inactive | inactive | inactive | inactive | inactive | inactive | inactive | inactive
16 | c1ccc([C@H]2CN3CCSC3=N2)cc1 | – | – | – | – | – | – | 11.9 µM (active) | – | – | – | inactive | inactive | inactive | inactive | inactive | 0.0601 µM [fluorescent] (active) | inactive | inactive | inactive
17 | CCOC(C)(C)C | – | – | – | – | – | – | inactive | – | – | – | inactive | inactive | inactive | inactive | inactive | inactive | inactive | inactive | inactive
18 | O=[N+]([O-])c1ccc(F)cc1F | – | – | – | – | – | – | inactive | – | – | – | inactive | inactive | inactive | inactive | inactive | inactive | inactive | inactive | inactive
19 | CCO/C([O-])=N/c1c[n+](N2CCOCC2)no1 | – | – | – | – | – | – | inactive | – | – | – | inactive | inactive | inactive | inactive | inactive | inactive | inactive | inactive | inactive
20 | N[C@H]1CN(c2c(F)cc3c(=O)c(C(=O)O)cn(C4C[C@H]4F)c3c2Cl)CC12CC2 (some centres undefined) | – | – | – | – | – | – | inactive | – | – | – | inactive | inactive | inactive | inactive | inactive | inactive | inactive | – | inactive
21 | O=C(O)c1ccccc1OP(=O)(O)O | – | – | – | – | – | – | inactive | – | – | – | inactive | inactive | inactive | inactive | inactive | inactive | inactive | inactive | inactive
22 | COc1cc(C(=O)N2CCCCCCC2)cc(OC)c1OC | – | – | – | – | – | – | inactive | – | – | – | inactive | inactive | inactive | inactive | inactive | inactive | inactive | inactive | inactive
23 | CN1C(=O)N(C)C(O)C1O (centres undefined) | – | – | – | – | – | – | inactive | – | – | – | inactive | inactive | inactive | inactive | inactive | inactive | inactive | inactive | inactive
24 | CCN(CC)CCNC(=O)c1cc(S(C)(=O)=O)ccc1OC | – | – | – | – | – | – | inactive | – | – | – | inactive | inactive | inactive | inactive | inactive | inactive | inactive | inactive | inactive
25 | NCCCNCCSP(=O)(O)O | – | – | – | – | – | – | inactive | – | – | – | inactive | inactive | inactive | inactive | inactive | inactive | inactive | inactive | inactive
